Records with an inconclusive call do not appear. Activity calls are given as the source filed them. Rule for the calls, unless noted: active = hit-call score of the fitted dose curve at least 0.9, where 1 is the maximum; inactive = score below 0.9.
Columns and labels:
[1] = ATG_PXRE_CIS: Attagene CIS-FACTORIAL HepG2 Assay for human Pregnane X Receptor Element (PXRE) (AID 2282957); details: HepG2 Attagene CIS-FACTORIAL PXRE reporter, mRNA; actives raise or lower the signal
Method in brief: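 Fluorescent capillary electrophoresis of amplified reporter cDNA gave the signal, collected 24 h after dosing HepG2 cells that held transfected cis-element reporter constructs.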

[2] = ATG_PPRE_CIS: Attagene CIS-FACTORIAL HepG2 Assay for human Peroxisome Proliferator-activated Response Element (PPRE) (AID 2282958); details: HepG2 PPRE cis-element reporter, Attagene transcription factor profiling; actives raise or lower the signal
Method in brief: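 Measured endpoint: PPRE-controlled reporter mRNA, detected by RT-PCR and capillary electrophoresis fluorescence, from transiently transfected HepG2 cells 24 h after dosing. Curves fitted in both directions using DMSO baseline.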

[3] = ATG_RORE_CIS: Attagene CIS-FACTORIAL HepG2 Assay for human RAR-related Orphan Receptor Element (RORE) (AID 2282959); details: HepG2 Attagene cis-factorial RORE reporter, mRNA; actives raise or lower the signal
Method in brief: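 Transiently transfected HepG2 reporter cells were treated 24 h. Reporter transcripts were detected by RT-PCR and capillary electrophoresis, with bidirectional fitting against DMSO.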

[4] = ATG_Sox_CIS: Attagene CIS-FACTORIAL HepG2 Assay for human SRY-box transcription factor (SOX) (AID 2282960); details: HepG2 Attagene cis-factorial SOX reporter, mRNA; actives raise or lower the signal
Method in brief: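 Gain- or loss-of-signal endpoint, fitted bidirectionally with DMSO as negative control. Based on reporter mRNA from transfected HepG2 cells harvested 24 h post-treatment and quantified via RT-PCR and capillary electrophoresis.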

[5] = target: Transcription factor Sp1 (Homo sapiens) (UniProt P08047); assay: ATG_Sp1_CIS: Attagene CIS-FACTORIAL HepG2 Assay for human Specificity Protein 1 (Sp1) (AID 2282961); details: HepG2 Sp1 cis-reporter transcription, actives raise or lower the signal
Method in brief: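 Endpoint reflects endogenous Sp1 transcriptional activity, not an exogenous fusion protein: HepG2 cells with transfected cis-regulated reporters, 24 h dosing, RT-PCR/capillary electrophoresis mRNA read-out, DMSO-normalised bidirectional fit.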

[6] = ATG_SREBP_CIS: Attagene CIS-FACTORIAL HepG2 Assay for human Sterol Regulatory Element Binding (SREBP) (AID 2282962); details: HepG2 Attagene cis-factorial SREBP reporter, mRNA; actives raise or lower the signal
Method in brief: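 In this cis-format assay, HepG2 liver cells express reporters controlled by promoter elements responsive to native transcription factors. Exposure lasts 24 h; reporter mRNA fluorescence from capillary electrophoresis gives the signal, fitted bidirectionally against DMSO.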

[7] = target: Signal transducer and activator of transcription 3 (Homo sapiens) (UniProt P40763); assay: ATG_STAT3_CIS: Attagene CIS-FACTORIAL HepG2 Assay for human Signal Transducer and Activator of Transcription 3 (STAT3) (AID 2282963); details: HepG2, Attagene cis-factorial STAT3 reporter transcription; actives raise or lower the signal
Method in brief: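 Fluorescence intensity of 6-FAM-labelled reporter fragments, separated by capillary electrophoresis after RT-PCR, gave the signal. Cells were HepG2 transfected with cis-element reporter units and treated 24 h; fitting was bidirectional relative to DMSO.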

[8] = ATG_TA_CIS: Attagene CIS-FACTORIAL HepG2 Assay for human TA Basal Promoter (AID 2282964); details: HepG2 Attagene CIS-factorial TA basal promoter reporter; actives raise or lower the signal
Method in brief: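 Fluorescence from labelled RT-PCR reporter fragments, separated by capillary electrophoresis, gives the signal. Cells: HepG2 transiently carrying multiple reporter units, 24 h chemical dosing. Gain or loss relative to DMSO.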

[9] = ATG_TCF_b_cat_CIS: Attagene CIS-FACTORIAL HepG2 Assay for human T-Cell-Factor with beta-catenin (TCF/b-cat) (AID 2282965); details: HepG2 TCF/beta-catenin cis-reporter transcription, actives raise or lower the signal
Method in brief: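 HepG2, transient MRTU transfection, cis-element-driven reporters (endogenous TFs). 24 h compound exposure. Readout: reporter mRNA by RT-PCR + 6-FAM primer extension, HpaI digest, capillary electrophoresis. Gain/loss fit vs DMSO baseline.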

[10] = ATG_TAL_CIS: Attagene CIS-FACTORIAL HepG2 Assay for human TAL Basal Promoter (AID 2282966); details: HepG2 Attagene cis-factorial TAL promoter reporter; actives raise or lower the signal;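 note: background control endpoint measuring basal TAL promoter reporter mRNA not a specific factor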
Method in brief: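 Transiently transfected HepG2 (cis-regulated reporter units), 24 h treatment, mRNA read by fluorescent CE after RT-PCR; bidirectional fit, DMSO baseline.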

[11] = ATG_TGFb_CIS: Attagene CIS-FACTORIAL HepG2 Assay for human Transforming Growth Factor (TGF) (AID 2282967); details: HepG2 Attagene CIS TGFb reporter, mRNA transcription; actives raise or lower the signal
Method in brief: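 Bidirectional fitting relative to DMSO gave the endpoint. Underlying data: reporter mRNA from HepG2 cells carrying transiently transfected cis-regulated reporter constructs, harvested 24 h after dosing and analyzed by RT-PCR and capillary electrophoresis.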

[12] = target: Estrogen receptor (Homo sapiens) (UniProt P03372); assay: ATG_ERa_TRANS: Attagene TRANS-FACTORIAL HepG2 Assay for human Estrogen Receptor alpha (ERa) (AID 2282970; active = hit-call score of the fitted dose curve at least 0.9, where 1 is the maximum); details: HepG2 Attagene TRANS ERa GAL4 reporter, mRNA
Method in brief: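 One of 30 multiplexed endpoints from a HepG2 TRANS system, this one reports ERa-Gal4-driven reporter mRNA. Transcripts were quantified 24 hours post-dosing by fluorescent RT-PCR and capillary electrophoresis, with activity scored as induction over DMSO.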

[13] = target: X-box-binding protein 1 (Homo sapiens) (UniProt P17861); assay: ATG_Xbp1_CIS: Attagene CIS-FACTORIAL HepG2 Assay for human X-box Binding Protein 1 (XBP1) (AID 2282972); details: HepG2 XBP1 cis-element reporter, Attagene multiplex; actives raise or lower the signal
Method in brief: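 Changes in reporter transcript abundance, read by RT-PCR and capillary electrophoresis, reflect endogenous transcription factor activity. Transfected HepG2 cells received compound for 24 hours; DMSO defined baseline for bidirectional analysis.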

[14] = ATG_M_19_TRANS: Attagene TRANS-FACTORIAL HepG2 Assay for M19 Transcription Factor (Internal Marker) (AID 2282974; active = hit-call score of the fitted dose curve at least 0.9, where 1 is the maximum); details: HepG2 Attagene TRANS-FACTORIAL M19 internal marker reporter
Method in brief: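 Using RT-PCR and capillary electrophoresis, reporter mRNA from transiently transfected human HepG2 cells was quantified following 24 h exposure; activity was fitted in the positive direction against DMSO.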

[15] = ATG_GAL4_TRANS: Attagene TRANS-FACTORIAL HepG2 Assay for GAL4 (Internal Marker) (AID 2282976; active = hit-call score of the fitted dose curve at least 0.9, where 1 is the maximum); details: HepG2 Attagene TRANS GAL4 internal marker reporter
Method in brief: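 HepG2 cells transiently transfected with multiplexed GAL4-UAS reporter constructs were dosed for 24 h. Reporter mRNA was measured by RT-PCR, 6-FAM primer extension, HpaI digestion and capillary electrophoresis, and gain of signal was fitted relative to DMSO.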

[16] = target: Nuclear receptor subfamily 1 group I member 3 (Homo sapiens) (UniProt Q14994); assay: ATG_CAR_TRANS: Attagene TRANS-FACTORIAL HepG2 Assay for human Constitutive Androstane Receptor (CAR) (AID 2282969; active = hit-call score of the fitted dose curve at least 0.9, where 1 is the maximum;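 note: activators raise reporter mRNA above DMSO so AC50 marks induction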); details: HepG2 Attagene TRANS-FACTORIAL CAR reporter
Method in brief: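 Transiently transfected HepG2, multiplex TRANS reporters (CAR-Gal4 chimera driving GAL4-UAS reporter). 24 h dosing. Readout: reporter transcript by RT-PCR + capillary electrophoresis, fluorescence intensity; positive direction vs DMSO.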

[17] = ATG_VDRE_CIS: Attagene CIS-FACTORIAL HepG2 Assay for human Vitamin D Receptor Element (VDRE) (AID 2282968); details: HepG2 VDRE cis-reporter transcription, actives raise or lower the signal
Method in brief: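 Compounds were applied for 24 h to HepG2 cells transfected with promoter-regulated reporter units. Total RNA was reverse-transcribed, and reporter amplicons were fluorescently labelled and sized by capillary electrophoresis.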

[18] = target: Steroid hormone receptor ERR1 (Homo sapiens) (UniProt P11474); assay: ATG_ERRa_TRANS: Attagene TRANS-FACTORIAL HepG2 Assay for human Estrogen-Related Receptor alpha (ERRa) (AID 2282971; active = hit-call score of the fitted dose curve at least 0.9, where 1 is the maximum); details: HepG2 Attagene TRANS reporter, ERRa transactivation
Method in brief: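 HepG2 cells transiently transfected with multiplexed GAL4-UAS reporter units reading chimeric ERRa-Gal4 activity; 24 h compound exposure. Reporter mRNA measured by RT-PCR, 6-FAM labelling, HpaI digest and capillary electrophoresis; gain of signal fitted versus DMSO baseline.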

[19] = target: Estrogen-related receptor gamma (Homo sapiens) (UniProt P62508); assay: ATG_ERRg_TRANS: Attagene TRANS-FACTORIAL HepG2 Assay for human Estrogen-Related Receptor gamma (ERRg) (AID 2282977; active = hit-call score of the fitted dose curve at least 0.9, where 1 is the maximum;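 note: hits increase reporter signal over DMSO so potencies reflect activators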); details: HepG2 Attagene TRANS reporter, ERRg transactivation
Method in brief: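 Exogenous NR-Gal4 chimera activity measured as reporter transcript induction after 24 h in transiently transfected HepG2 cells. RNA reverse-transcribed, PCR-amplified, 6-FAM-labelled and resolved by capillary electrophoresis; increase over DMSO baseline.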

Steroid hormone receptor ERR1 (Homo sapiens), sequence (P11474 whole entry, looked up, the tested form may be a part): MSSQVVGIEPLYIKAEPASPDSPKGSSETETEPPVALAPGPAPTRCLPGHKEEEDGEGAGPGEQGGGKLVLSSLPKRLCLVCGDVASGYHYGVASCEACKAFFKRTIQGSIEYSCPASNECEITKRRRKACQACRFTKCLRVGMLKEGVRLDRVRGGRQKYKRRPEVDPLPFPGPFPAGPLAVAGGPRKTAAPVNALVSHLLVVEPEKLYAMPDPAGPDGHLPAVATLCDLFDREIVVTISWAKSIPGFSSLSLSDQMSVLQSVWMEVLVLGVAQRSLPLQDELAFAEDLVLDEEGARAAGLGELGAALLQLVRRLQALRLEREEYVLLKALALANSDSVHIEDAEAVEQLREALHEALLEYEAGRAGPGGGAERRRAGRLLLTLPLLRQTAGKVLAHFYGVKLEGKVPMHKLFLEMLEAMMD
Signal transducer and activator of transcription 3 (Homo sapiens), sequence (P40763 whole entry, looked up, the tested form may be a part): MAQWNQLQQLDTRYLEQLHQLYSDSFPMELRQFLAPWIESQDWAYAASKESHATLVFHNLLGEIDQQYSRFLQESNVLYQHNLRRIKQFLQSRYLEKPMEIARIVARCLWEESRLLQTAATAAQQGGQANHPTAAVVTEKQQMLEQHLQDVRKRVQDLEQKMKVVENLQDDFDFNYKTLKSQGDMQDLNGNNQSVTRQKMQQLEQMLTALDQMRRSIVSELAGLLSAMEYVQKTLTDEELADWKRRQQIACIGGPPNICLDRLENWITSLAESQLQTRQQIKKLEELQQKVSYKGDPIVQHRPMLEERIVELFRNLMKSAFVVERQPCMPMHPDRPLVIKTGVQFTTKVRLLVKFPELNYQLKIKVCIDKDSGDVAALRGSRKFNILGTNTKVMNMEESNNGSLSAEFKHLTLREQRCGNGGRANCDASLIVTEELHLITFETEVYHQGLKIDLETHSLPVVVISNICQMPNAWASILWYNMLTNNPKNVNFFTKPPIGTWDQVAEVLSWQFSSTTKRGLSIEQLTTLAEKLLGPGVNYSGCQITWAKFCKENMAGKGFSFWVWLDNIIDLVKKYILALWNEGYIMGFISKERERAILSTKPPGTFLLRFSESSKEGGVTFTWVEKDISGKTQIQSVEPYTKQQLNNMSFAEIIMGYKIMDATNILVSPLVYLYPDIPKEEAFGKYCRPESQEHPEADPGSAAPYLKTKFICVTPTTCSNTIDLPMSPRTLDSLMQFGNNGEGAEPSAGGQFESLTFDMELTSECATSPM
Estrogen receptor (Homo sapiens), sequence (P03372 whole entry, looked up, the tested form may be a part): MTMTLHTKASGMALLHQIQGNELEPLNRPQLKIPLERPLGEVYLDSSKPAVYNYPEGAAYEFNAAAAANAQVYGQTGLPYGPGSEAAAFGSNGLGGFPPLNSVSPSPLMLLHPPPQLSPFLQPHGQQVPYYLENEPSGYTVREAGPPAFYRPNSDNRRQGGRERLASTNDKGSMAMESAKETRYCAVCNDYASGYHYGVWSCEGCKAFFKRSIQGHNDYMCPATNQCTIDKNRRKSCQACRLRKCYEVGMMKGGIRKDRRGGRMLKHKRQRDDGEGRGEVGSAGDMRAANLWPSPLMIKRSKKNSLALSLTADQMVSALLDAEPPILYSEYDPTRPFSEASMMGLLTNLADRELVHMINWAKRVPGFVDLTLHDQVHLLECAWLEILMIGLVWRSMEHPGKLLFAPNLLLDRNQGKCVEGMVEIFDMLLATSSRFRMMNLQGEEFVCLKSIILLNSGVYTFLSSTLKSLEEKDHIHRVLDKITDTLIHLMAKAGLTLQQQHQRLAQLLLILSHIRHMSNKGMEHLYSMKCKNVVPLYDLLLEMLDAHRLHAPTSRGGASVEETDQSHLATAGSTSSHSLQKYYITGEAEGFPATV
Transcription factor Sp1 (Homo sapiens), sequence (P08047 whole entry, looked up, the tested form may be a part): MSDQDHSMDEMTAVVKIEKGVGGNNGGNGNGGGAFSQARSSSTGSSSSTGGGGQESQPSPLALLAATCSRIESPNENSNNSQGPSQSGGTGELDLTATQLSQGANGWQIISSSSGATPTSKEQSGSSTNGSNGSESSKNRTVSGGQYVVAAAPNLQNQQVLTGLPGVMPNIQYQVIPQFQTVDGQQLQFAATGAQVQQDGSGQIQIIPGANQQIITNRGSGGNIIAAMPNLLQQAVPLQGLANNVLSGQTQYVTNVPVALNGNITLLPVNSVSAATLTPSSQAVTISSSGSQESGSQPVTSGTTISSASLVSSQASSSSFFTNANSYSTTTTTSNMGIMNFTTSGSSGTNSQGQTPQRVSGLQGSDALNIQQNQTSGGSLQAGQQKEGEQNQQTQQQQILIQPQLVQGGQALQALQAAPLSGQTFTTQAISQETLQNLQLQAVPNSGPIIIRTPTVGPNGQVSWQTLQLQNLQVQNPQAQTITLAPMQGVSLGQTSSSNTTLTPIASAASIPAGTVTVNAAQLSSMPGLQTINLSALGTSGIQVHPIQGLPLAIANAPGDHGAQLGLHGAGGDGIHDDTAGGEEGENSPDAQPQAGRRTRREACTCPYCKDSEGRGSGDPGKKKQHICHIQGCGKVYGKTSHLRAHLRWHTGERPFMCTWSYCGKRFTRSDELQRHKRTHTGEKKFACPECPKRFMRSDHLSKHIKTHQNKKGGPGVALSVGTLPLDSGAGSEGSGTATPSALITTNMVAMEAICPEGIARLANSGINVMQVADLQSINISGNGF
Nuclear receptor subfamily 1 group I member 3 (Homo sapiens), sequence (Q14994 whole entry, looked up, the tested form may be a part): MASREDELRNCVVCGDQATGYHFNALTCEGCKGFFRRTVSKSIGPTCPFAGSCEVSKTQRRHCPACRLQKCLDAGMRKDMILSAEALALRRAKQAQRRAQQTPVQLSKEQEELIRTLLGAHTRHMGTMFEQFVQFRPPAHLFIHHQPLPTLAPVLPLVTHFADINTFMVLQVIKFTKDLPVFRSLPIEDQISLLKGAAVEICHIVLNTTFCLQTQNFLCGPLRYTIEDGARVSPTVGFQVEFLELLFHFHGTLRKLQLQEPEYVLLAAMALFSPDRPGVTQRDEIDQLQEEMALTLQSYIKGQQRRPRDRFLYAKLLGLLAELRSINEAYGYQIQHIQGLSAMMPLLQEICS
X-box-binding protein 1 (Homo sapiens), sequence (P17861 whole entry, looked up): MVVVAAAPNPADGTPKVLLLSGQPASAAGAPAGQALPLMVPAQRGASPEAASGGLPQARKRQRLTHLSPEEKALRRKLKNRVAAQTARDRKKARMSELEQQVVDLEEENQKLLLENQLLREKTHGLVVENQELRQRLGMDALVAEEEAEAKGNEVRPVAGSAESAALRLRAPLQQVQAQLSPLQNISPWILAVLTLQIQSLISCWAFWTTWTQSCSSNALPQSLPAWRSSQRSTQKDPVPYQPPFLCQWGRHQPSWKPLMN
Estrogen-related receptor gamma (Homo sapiens), sequence (P62508 whole entry, looked up, the tested form may be a part): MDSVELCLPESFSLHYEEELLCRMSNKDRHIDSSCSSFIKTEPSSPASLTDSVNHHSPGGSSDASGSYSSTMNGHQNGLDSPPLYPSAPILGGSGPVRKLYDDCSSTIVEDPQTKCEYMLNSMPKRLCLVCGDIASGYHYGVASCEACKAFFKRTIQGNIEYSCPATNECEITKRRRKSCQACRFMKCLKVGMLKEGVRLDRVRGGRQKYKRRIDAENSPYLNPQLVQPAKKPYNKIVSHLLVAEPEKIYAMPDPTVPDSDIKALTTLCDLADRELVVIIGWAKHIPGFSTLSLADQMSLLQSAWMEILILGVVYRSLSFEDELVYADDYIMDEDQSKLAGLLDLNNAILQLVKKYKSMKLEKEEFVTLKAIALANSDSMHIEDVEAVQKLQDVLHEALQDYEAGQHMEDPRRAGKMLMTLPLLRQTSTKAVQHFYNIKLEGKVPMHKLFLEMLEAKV

CC(C)(C)c1ccc(-c2ccc(C(C)(C)C)cc2)cc1
outcome [1]: inactive | outcome [2]: inactive | outcome [3]: inactive | outcome [4]: inactive | outcome [5]: inactive | outcome [6]: inactive | outcome [7]: inactive | outcome [8]: inactive | outcome [9]: inactive | outcome [10]: inactive | outcome [11]: inactive | outcome [12]: inactive | outcome [13]: inactive

c1ccc2c(c1)ccc1cc3c(ccc4ccccc43)cc12
outcome [1]: inactive | outcome [4]: inactive | outcome [6]: inactive | outcome [8]: inactive | outcome [9]: inactive | outcome [10]: inactive | outcome [11]: inactive | outcome [12]: inactive | outcome [13]: inactive | outcome [14]: inactive | outcome [15]: inactive

C=C1[C@H]2CC[C@@H]3[C@H]2C(C)(C)CCC[C@]13C
AC50 [1]: 5.34 µM (active) | outcome [2]: inactive | outcome [4]: inactive | outcome [5]: inactive | outcome [6]: inactive | outcome [7]: inactive | outcome [8]: inactive | outcome [9]: inactive | outcome [10]: inactive | outcome [11]: inactive | outcome [16]: inactive | AC50 [12]: 18.9 µM (active) | outcome [13]: inactive | outcome [14]: inactive

C[Si](C)(CCCN)O[Si](C)(C)CCCN
outcome [1]: inactive | outcome [2]: inactive | outcome [3]: inactive | AC50 [6]: 54.5 µM (active) | outcome [9]: inactive | outcome [10]: inactive | outcome [11]: inactive | outcome [17]: inactive | outcome [13]: inactive

C1CN(SSN2CCOCC2)CCO1
outcome [1]: inactive | outcome [2]: inactive | outcome [4]: inactive | outcome [5]: inactive | outcome [6]: inactive | outcome [7]: inactive | outcome [8]: inactive | outcome [9]: inactive | outcome [10]: inactive | outcome [11]: inactive | outcome [17]: inactive | outcome [12]: inactive | outcome [18]: inactive | outcome [13]: inactive | outcome [14]: inactive | outcome [19]: inactive

CCCCCCCCCCC=CC#N
outcome [2]: inactive | outcome [4]: inactive | outcome [5]: inactive | outcome [6]: inactive | outcome [7]: inactive | outcome [8]: inactive | outcome [9]: inactive | outcome [10]: inactive | outcome [11]: inactive | outcome [17]: inactive | outcome [16]: inactive | AC50 [12]: 73.1 µM (active) | outcome [13]: inactive | outcome [14]: inactive

C=CC=CC=CCCCCC
outcome [2]: inactive | outcome [3]: inactive | outcome [4]: inactive | outcome [5]: inactive | outcome [6]: inactive | outcome [7]: inactive | outcome [8]: inactive | outcome [9]: inactive | outcome [10]: inactive | outcome [11]: inactive | outcome [17]: inactive | outcome [12]: inactive | outcome [18]: inactive | outcome [13]: inactive

CC(=O)Oc1ccc(C(C)=O)cc1
outcome [1]: inactive | outcome [2]: inactive | outcome [3]: inactive | outcome [4]: inactive | outcome [5]: inactive | outcome [6]: inactive | outcome [8]: inactive | outcome [9]: inactive | outcome [10]: inactive | outcome [11]: inactive | outcome [17]: inactive | outcome [16]: inactive | outcome [12]: inactive | outcome [13]: inactive | outcome [14]: inactive

Cc1cc(C)c(C(=O)O)c(C)c1
outcome [1]: inactive | outcome [3]: inactive | outcome [4]: inactive | outcome [5]: inactive | outcome [6]: inactive | outcome [8]: inactive | outcome [10]: inactive | outcome [11]: inactive | outcome [17]: inactive | outcome [12]: inactive | outcome [13]: inactive | outcome [15]: inactive

N#[N+]c1ccc2c(S(=O)(=O)[O-])cccc2c1O
outcome [1]: inactive | outcome [3]: inactive | outcome [4]: inactive | outcome [6]: inactive | outcome [7]: inactive | outcome [8]: inactive | outcome [9]: inactive | outcome [10]: inactive | outcome [11]: inactive | outcome [17]: inactive | outcome [16]: inactive | outcome [12]: inactive | outcome [18]: inactive | outcome [13]: inactive | outcome [14]: inactive | outcome [15]: inactive | outcome [19]: inactive

— PubChem BioAssay (EPA / NIEHS)
